Records with an inconclusive call do not appear. Activity calls are given as the source filed them. How the source made its calls: active means hit-call score of the fitted dose curve at least 0.9, where 1 is the maximum; inconclusive means response in the unintended direction; inactive means score below 0.9.
experiment: NVS_IC_rCaBTZCHL: NovaScreen (NVS) Ion Channel Assay for Calcium Channel, Type L, Benzothiazepine Site (CaBTZCHL) (AID 2283337)
Protocol: NVS_IC_rCaBTZCHL is a biochemical, single-readout assay that uses extracted gene-proteins from Rat cortical membranes in a tissue-based cell-free assay. Measurements were taken 1.5 hours after chemical dosing in a 48-well plate.NVS_IC_rCaBTZCHL is one of one assay component(s) measured or calculated from the NVS_IC_rCaBTZCHL assay. It is designed to make measurements of radioligand binding, a form of binding reporter, as detected with scintillation counting signals by Filter-based radiodetection technology.Data from the assay component NVS_IC_rCaBTZCHL was analyzed into 1 assay endpoint. This assay endpoint, NVS_IC_rCaBTZCHL, was analyzed in the positive analysis fitting direction relative to DMSO as the negative control and baseline of activity. Using a type of binding reporter, loss-of-signal activity can be used to understand changes in the binding as they relate to the gene Cacna1a. Furthermore, this assay endpoint can be referred to as a primary readout, because the performed assay has only produced 1 assay endpoint. To generalize the intended target to other relatable targets, this assay endpoint is annotated to the ion channel intended target family, where the subfamily is calcium channel.
Binding assays used specific radioligands (tritiated, iodinated) with non-radioactive competitive displacement ligands in agonist or antagonist protocols (as indicated) and various reference compounds and inhibitors to titrate specific binding to receptors and transporters. Most enzyme assays (CYPs, kinases, phosphatases, proteases, HDACs) used recombinant protein and specific substrates (fluorescence mostly, some colorimetric and radioactive) and inhibitors, followed by a biochemical separation of substrate and product. All assays for the biochemical HTS were initially run in duplicate at a single concentration (10 uM for CYP450 assays and 25 uM for all others). […] Each assay was run with positive and negative controls, and concurrent controls on every plate. The follow-up (secondary) screen tested active chemical-pairs in concentration series, as well as a few additional assays not tested in the primary screen, some selected negative inactives, and several cases re-run in the concentration series for confirmatory purposes.

AC50, active:
CN(C)C(=O)NC1(c2ccccc2)CCN(CCC[C@]2(c3ccc(Cl)c(Cl)c3)CCCN(C(=O)c3ccccc3)C2)CC1 1.24 µM, COc1ccc(OC(F)(F)F)cc1CN[C@H]1CCCN[C@H]1c1ccccc1 1.24 µM, CN(C)CCCN1c2ccccc2Sc2ccc(Cl)cc21 2.52 µM, CN(C)C(=O)NC1(c2ccccc2)CCN(CC[C@@]2(c3ccc(F)c(F)c3)CN(C(=O)c3ccccc3)CCO2)CC1 2.2 µM, COC(=O)[C@H]1[C@H]2C[C@@H]3c4[nH]c5cc(OC)ccc5c4CCN3C[C@H]2C[C@@H](OC(=O)c2cc(OC)c(OC)c(OC)c2)[C@@H]1OC 6.93 µM, NC(=Nc1ccccc1)Nc1ccccc1 40.6 µM, O=C(N[C@@H](c1ccccc1)[C@@H]1CCCCN1)c1cccc(C(F)(F)F)c1Cl 0.967 µM, CCN(CC)CCOc1ccc(C(=C(Cl)c2ccccc2)c2ccccc2)cc1 1.02 µM, CSc1ccc(Oc2ccc(S(N)(=O)=O)cc2CN(C)C)cc1C 10.1 µM, O=C(O)c1[nH]n(-c2ccc(S(=O)(=O)O)cc2)c(=O)c1N=Nc1ccc(S(=O)(=O)O)cc1 10.4 µM, CCc1nc(N)nc(N)c1-c1ccc(Cl)cc1 8.32 µM, CCC(C)N(C)C(=O)c1cc2ccccc2c(-c2ccccc2Cl)n1 (configuration not stated) 9.12 µM
